From ChEMBL document CHEMBL2218924, “A broad activity screen in support of a chemogenomic map for kinase signalling research and drug discovery” (Biochem J, 2013)

Experiments:
[1] = target: T1, Ephrin type-A receptor 3 (Homo sapiens) (UniProt P29320); details: at 10 µM
T1 sequence (whole entry): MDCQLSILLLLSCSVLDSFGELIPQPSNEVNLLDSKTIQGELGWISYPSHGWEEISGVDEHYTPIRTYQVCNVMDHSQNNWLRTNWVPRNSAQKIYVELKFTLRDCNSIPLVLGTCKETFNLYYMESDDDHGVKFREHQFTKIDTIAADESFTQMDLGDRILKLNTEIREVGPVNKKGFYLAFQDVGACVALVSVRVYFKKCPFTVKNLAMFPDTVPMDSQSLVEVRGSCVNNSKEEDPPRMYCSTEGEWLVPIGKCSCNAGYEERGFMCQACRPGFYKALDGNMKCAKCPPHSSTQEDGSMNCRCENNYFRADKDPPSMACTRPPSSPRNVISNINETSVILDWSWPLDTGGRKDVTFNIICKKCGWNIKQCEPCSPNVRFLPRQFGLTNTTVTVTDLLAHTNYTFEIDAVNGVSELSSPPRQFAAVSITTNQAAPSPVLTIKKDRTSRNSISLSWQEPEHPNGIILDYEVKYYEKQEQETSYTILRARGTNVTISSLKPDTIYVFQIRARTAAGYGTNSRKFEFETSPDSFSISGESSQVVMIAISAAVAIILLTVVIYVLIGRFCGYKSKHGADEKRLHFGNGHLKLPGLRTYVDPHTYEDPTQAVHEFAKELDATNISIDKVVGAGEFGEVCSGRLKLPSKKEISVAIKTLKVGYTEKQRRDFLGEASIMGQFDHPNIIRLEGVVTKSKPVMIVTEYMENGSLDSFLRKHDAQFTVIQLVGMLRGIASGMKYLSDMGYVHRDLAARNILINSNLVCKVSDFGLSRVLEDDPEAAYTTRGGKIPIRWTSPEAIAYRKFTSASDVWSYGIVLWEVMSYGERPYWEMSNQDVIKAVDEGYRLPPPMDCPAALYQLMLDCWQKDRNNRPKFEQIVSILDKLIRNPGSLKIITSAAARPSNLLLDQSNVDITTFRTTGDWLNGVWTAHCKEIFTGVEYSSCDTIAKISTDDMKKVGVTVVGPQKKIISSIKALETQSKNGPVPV

[2] = target: Ephrin type-A receptor 4 (Homo sapiens) (UniProt P54764); details: at 1 µM
Chain of Ephrin type-A receptor 4 (Homo sapiens) (P54764 whole entry): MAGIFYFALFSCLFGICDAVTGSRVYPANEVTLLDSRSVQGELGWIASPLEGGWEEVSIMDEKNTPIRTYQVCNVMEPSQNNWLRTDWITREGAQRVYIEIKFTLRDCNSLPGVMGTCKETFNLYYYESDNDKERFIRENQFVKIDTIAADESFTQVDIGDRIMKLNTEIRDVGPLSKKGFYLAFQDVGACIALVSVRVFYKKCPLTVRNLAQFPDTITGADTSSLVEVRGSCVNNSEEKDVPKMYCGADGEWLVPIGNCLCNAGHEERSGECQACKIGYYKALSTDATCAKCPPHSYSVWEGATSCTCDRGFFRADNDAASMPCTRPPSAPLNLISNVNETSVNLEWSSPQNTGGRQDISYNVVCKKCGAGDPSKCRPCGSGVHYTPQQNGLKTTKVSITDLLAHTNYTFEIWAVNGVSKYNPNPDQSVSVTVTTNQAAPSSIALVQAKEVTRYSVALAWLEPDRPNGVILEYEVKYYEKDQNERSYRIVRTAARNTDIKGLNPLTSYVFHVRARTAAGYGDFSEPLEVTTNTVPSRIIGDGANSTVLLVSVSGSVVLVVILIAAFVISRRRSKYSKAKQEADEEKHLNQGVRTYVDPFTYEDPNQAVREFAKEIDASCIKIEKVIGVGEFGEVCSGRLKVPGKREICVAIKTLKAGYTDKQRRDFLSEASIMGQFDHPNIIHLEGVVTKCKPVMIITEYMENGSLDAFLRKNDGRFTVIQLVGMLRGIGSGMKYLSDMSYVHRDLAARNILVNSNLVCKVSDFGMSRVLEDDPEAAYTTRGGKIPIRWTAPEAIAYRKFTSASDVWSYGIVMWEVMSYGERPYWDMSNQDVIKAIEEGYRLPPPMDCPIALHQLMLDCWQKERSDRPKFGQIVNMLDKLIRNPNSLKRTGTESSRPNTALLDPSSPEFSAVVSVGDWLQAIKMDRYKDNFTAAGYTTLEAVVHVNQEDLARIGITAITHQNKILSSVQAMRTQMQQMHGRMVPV

[3] = target: Ephrin type-A receptor 4 (Homo sapiens) (UniProt P54764); details: at 10 µM
[4] = target: Ephrin type-A receptor 5 (Homo sapiens) (UniProt P54756); details: at 1 µM
Chain of Ephrin type-A receptor 5 (Homo sapiens) (P54756 whole entry): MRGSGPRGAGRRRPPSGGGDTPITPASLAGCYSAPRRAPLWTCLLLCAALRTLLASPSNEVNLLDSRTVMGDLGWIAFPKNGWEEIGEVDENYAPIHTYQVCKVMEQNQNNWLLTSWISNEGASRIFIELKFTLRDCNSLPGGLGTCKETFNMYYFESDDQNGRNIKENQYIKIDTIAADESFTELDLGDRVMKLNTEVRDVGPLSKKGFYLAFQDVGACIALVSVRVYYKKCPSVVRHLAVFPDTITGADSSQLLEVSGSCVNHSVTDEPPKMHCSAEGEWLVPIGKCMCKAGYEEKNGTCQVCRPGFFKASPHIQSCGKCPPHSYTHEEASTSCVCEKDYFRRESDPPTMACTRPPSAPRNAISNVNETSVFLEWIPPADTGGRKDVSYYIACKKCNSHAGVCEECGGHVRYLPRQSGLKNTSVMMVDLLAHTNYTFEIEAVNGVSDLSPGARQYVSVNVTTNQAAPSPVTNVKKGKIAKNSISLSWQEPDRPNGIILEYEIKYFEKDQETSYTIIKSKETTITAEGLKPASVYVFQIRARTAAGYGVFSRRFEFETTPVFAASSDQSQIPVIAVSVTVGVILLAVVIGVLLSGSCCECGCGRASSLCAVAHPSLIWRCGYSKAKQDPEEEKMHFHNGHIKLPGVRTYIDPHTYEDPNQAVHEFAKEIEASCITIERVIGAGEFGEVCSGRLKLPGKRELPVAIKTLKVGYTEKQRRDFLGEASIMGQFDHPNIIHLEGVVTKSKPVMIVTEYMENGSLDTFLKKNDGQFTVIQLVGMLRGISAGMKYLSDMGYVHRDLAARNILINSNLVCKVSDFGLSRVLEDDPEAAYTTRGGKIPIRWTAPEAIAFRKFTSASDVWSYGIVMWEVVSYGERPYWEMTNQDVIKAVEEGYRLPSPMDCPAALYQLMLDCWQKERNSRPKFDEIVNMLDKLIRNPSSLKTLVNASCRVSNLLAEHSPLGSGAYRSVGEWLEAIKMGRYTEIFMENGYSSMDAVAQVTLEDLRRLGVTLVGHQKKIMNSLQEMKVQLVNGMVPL

[5] = target: Ephrin type-A receptor 5 (Homo sapiens) (UniProt P54756); details: at 10 µM
[6] = target: Ephrin type-A receptor 7 (Homo sapiens) (UniProt Q15375); details: at 1 µM
Chain of Ephrin type-A receptor 7 (Homo sapiens) (Q15375 28-998 limits assumed): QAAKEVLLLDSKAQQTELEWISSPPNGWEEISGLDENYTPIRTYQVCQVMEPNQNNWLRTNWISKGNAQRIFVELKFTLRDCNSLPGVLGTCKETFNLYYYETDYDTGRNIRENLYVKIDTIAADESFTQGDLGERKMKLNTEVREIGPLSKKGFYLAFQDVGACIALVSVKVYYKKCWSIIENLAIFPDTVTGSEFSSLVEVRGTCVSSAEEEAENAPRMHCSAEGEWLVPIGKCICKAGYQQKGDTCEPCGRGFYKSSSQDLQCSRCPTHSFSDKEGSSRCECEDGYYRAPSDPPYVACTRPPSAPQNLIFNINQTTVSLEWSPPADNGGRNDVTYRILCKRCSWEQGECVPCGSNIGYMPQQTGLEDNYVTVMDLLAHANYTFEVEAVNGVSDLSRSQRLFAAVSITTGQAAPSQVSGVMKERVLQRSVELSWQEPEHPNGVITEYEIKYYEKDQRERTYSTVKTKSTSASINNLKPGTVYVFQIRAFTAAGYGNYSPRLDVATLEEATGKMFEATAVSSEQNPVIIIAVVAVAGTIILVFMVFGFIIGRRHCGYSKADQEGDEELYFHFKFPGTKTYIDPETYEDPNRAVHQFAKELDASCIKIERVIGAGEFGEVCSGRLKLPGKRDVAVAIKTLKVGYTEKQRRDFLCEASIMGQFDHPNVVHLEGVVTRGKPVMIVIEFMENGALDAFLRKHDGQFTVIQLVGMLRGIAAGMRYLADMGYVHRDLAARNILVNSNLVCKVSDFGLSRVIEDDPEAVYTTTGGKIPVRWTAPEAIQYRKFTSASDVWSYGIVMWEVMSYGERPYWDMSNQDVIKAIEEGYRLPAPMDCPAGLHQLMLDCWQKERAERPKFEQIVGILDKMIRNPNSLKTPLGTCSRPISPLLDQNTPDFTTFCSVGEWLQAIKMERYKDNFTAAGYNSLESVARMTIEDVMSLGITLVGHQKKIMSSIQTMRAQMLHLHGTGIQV

[7] = target: Ephrin type-A receptor 7 (Homo sapiens) (UniProt Q15375); details: at 10 µM
[8] = target: T2, Ephrin type-A receptor 8 (Homo sapiens) (UniProt P29322); details: at 1 µM
T2 sequence (whole entry): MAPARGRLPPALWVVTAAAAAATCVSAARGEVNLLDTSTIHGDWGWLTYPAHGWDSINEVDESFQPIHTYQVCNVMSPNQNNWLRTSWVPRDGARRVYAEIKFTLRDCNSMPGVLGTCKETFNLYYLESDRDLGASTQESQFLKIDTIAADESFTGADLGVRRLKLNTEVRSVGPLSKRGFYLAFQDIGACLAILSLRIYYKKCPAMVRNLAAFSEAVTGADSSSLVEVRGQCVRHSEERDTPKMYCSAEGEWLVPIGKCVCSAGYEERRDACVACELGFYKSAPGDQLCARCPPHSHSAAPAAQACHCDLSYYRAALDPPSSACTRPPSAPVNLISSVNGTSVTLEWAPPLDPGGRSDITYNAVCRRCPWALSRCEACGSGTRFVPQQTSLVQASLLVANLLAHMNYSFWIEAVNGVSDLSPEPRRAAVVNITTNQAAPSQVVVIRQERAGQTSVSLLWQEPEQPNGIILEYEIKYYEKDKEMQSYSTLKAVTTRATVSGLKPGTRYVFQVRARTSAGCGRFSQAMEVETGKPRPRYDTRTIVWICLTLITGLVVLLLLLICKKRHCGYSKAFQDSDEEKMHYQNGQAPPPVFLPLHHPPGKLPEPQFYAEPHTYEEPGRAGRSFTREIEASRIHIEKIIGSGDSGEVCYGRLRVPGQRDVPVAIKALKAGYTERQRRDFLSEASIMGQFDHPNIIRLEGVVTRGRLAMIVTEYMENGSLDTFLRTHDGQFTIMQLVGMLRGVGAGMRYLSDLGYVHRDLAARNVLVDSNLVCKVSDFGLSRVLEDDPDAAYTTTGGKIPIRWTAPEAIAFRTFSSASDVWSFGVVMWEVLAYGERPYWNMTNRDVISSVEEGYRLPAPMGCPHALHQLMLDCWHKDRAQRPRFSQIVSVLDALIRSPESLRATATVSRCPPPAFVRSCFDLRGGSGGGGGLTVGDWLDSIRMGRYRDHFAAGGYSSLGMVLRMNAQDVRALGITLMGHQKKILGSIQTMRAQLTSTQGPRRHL

[9] = target: T2, Ephrin type-A receptor 8 (Homo sapiens); details: at 10 µM
[10] = target: T3, Ephrin type-B receptor 1 (Homo sapiens) (UniProt P54762); details: at 1 µM
T3 sequence (whole entry): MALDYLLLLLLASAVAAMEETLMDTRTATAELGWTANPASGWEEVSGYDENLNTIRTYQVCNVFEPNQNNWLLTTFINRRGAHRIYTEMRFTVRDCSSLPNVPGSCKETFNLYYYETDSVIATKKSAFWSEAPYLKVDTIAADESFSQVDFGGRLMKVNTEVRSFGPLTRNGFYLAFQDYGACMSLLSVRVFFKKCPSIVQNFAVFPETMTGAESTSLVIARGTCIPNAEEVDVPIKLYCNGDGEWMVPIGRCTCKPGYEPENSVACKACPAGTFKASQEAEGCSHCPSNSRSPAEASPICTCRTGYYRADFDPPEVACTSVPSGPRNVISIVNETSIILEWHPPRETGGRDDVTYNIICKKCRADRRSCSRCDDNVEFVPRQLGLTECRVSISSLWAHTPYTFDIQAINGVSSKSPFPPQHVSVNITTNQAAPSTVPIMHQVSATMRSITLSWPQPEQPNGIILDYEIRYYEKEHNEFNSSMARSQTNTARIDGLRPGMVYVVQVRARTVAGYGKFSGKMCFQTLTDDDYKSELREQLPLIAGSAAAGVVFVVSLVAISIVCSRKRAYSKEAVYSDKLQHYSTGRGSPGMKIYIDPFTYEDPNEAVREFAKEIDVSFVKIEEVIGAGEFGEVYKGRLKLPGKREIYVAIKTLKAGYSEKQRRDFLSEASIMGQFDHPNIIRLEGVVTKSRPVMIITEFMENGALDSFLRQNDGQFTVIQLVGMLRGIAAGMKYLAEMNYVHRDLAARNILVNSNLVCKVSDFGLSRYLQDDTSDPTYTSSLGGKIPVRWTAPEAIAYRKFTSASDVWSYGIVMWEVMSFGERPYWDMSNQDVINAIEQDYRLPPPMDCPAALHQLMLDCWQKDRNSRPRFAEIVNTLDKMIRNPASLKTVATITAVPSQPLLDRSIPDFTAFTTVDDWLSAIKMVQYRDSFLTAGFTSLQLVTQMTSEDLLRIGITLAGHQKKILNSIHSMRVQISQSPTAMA

Compound: O=C(O)c1ccc2c3c1cccc3c(=O)n1c3ccccc3nc21
- residual activity [1]: 91%
- residual activity [2]: 106%
- residual activity [3]: 104%
- residual activity [4]: 102%
- residual activity [5]: 100%
- residual activity [6]: 104%
- residual activity [7]: 88%
- residual activity [8]: 103%
- residual activity [9]: 93%
- residual activity [10]: 107%
